Measured values published in PubChem BioAssay (NCI).
The panel holds about 79,000 compounds, 15% with a hit somewhere; the sample as a whole holds those more often. Cut-off read from the data, not from the text of the source: active = growth inhibition above about 70%; inactive = the rest.

Columns and labels:
[1] = NCI Yeast Anticancer Drug Screen. Data for the rad50 strain (AID 155);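 note: 0% = growth of vehicle-only cultures of the same strain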; settings: S. cerevisiae rad50 strain growth inhibition; at 50.0 µM; hits give high values
How it was run: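 Growth of the mutant yeast was measured after compound exposure and referenced to vehicle-treated cultures.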

[2] = NCI Yeast Anticancer Drug Screen. Data for the mec2-1 strain (AID 157); settings: S. cerevisiae mec2-1 strain, at 50.0 µM, hits give high values
How it was run: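 Compounds were applied to mec2-1 yeast cells. Their growth was then compared with that of vehicle-treated cultures to give growth inhibition.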

[3] = NCI Yeast Anticancer Drug Screen. Data for the sgs1 mgt1 strain (AID 161);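 note: 0% = growth of cultures given vehicle only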; settings: S. cerevisiae sgs1 mgt1 strain, at 50.0 µM, hits give high values
How it was run: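 Percent growth inhibition was derived by comparing compound-exposed mutant yeast with vehicle-exposed cultures. The strain carries alterations in DNA damage repair.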

[4] = NCI Yeast Anticancer Drug Screen. Data for the cln2 rad14 strain (AID 165);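 note: 0% = growth equal to vehicle treated cultures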; settings: S. cerevisiae cln2 rad14 strain, at 50.0 µM, hits give high values
How it was run: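 Strain: cln2 rad14 yeast, altered in cell cycle control and DNA damage repair. Read-out: growth inhibition vs vehicle.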

[5] = NCI Yeast Anticancer Drug Screen. Data for the bub3 strain (AID 167); settings: S. cerevisiae bub3 mutant strain, at 50.0 µM, hits give high values
How it was run: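 Whole-cell yeast assay. The mutant strain was incubated with compounds, and growth inhibition was determined by comparison with vehicle-treated cells.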

[6] = NCI Yeast Anticancer Drug Screen. Data for the mlh1 rad18 strain (AID 175); settings: S. cerevisiae mlh1 rad18 strain growth inhibition; at 50.0 µM; hits give high values
How it was run: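 A repair-deficient yeast strain is exposed to test compound, and growth is scored relative to vehicle-treated controls.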

Measured: growth inhibition

CCCOP1(=O)C=C(O)C(Cl)=C(C)C1 (stereo not given)
inactive: [1] -32.5% | [2] -15.4% | [3] -42.8% | [4] -12.8% | [5] -19.4% | [6] -46.8%

Nc1ccccc1Nc1ccccc1C(=O)[O-].Nc1ccccc1Nc1ccccc1C(=O)[O-].[Cu+2]
inactive: [1] -3.5% | [2] 7.8% | [3] -19.5% | [4] -3.3% | [5] -11.8% | [6] 7.75%

COc1ccc(S(=O)(=O)F)cc1N
inactive: [1] -18.6% | [2] -32.5% | [3] -21.6% | [4] 4.35% | [5] -14.3% | [6] -22.4%

CS(=N)(=O)CCC(N)P(=O)(O)O (stereo not given)
inactive: [1] -29.8% | [2] -37.6% | [3] 6.85% | [4] 13.9% | [5] -50.5% | [6] -27.9%

O=C(c1ccccc1)c1ccc2n[se]nc2c1
inactive: [1] -32.4% | [2] 10.2% | [3] 18.2% | [4] 4.65% | [5] 17.1% | [6] 25.5%

Cc1ccc(OP(=O)(Oc2ccc(C)cc2)Oc2ccc(C)cc2)cc1.Cc1ccc(OP(=O)(Oc2ccc(C)cc2)Oc2ccc(C)cc2)cc1.[Cl][Ni][Cl]
inactive: [1] 23.5% | [2] 35.8% | [3] 29.4% | [4] 4.2% | [5] 38.4% | [6] 59.3%

COC(=O)C(CCC(=O)O)NC(=O)OCc1ccccc1 (stereo not given)
inactive: [1] 40.5% | [2] -1.35% | [3] 17.6% | [4] -7.7% | [5] 4.55% | [6] 19.5%

Clc1ccc([C@H]2N[C@@H]2c2ccccn2)cc1
inactive: [1] 11.2% | [2] 16.1% | [3] 13.7% | [4] -8.45% | [5] 9.15% | [6] -5.55%

CC1(C)c2ccccc2C(c2ccccc2)(c2ccccc2)[N+]1(C)C
inactive: [1] 63.4% | [2] 33.7% | [3] 52.2% | [4] 21.7% | [5] 22.2% | [6] 49%

CC12CCC(OC3OC(CO)C(O)C(O)C3O)C=C1CCC1C2CCC2(C)C(c3ccc(=O)oc3)CCC12 (stereo not given)
inactive: [1] 62.5% | [2] 60% | [3] 46.3% | [4] 35.2% | [5] 61.2% | [6] 45.6%

O=[N+]([O-])c1ccc(P2(=O)Nc3ccccc3N2)cc1
inactive: [1] -21.9% | [2] -12.7% | [3] -8.6% | [4] -46.8% | [5] 0.25% | [6] -11.6%

CCN(CC)CCc1ccncc1
inactive: [1] 12.6% | [2] 10.1% | [3] 6.65% | [4] 30% | [5] -5.05% | [6] 9.65%

O=P1(N(CCCl)CCCl)NCCCO1 (stereo not given)
inactive: [1] -8.1% | [2] -32.2% | [3] -6.1% | [4] 4.8% | [5] -15.2% | [6] -7.05%

CCC1C2Cc3ccc(O)cc3C1(CC)CCN2C (stereo not given)
inactive: [1] 10.6% | [2] -35.2% | [3] -42.5% | [4] -1.65% | [5] -77.2% | [6] -13.2%

O=C(c1ccccc1)N1CC1
inactive: [1] 6.1% | [2] 33.9% | [3] -22.1% | [4] 35.5% | [5] -3.8% | [6] 0.35%

COc1nc(N2CCNCC2)nc2c1CCCC2
inactive: [1] 4.85% | [2] -10.7% | [3] -21.1% | [4] 17.8% | [5] -0.75% | [6] -0.45%

CC(NC(=O)c1c(O)[nH]c(=S)[nH]c1=O)c1ccc([N+](=O)[O-])cc1 (stereo not given)
inactive: [1] 17.9% | [2] 13.8% | [3] 35.8% | [4] 19.4% | [5] 12.1% | [6] 14.6%

Brc1ccc(Oc2ccc(Br)cc2Br)c(Br)c1
inactive: [1] 13.9% | [2] -21.5% | [3] 8.2% | [4] 2% | [5] 21.6% | [6] 32.4%

CC(C)(O)OC1COC(C2CS2)C1O (stereo not given)
inactive: [1] 18.1% | [2] 15.6% | [3] 3.95% | [4] 34.8% | [5] 29.6% | [6] -22.4%

C[N+](C)([O-])CCNC(=O)c1cc(N(CCCl)CCCl)c([N+](=O)[O-])cc1[N+](=O)[O-]
inactive: [1] -7.55% | [2] -35% | [3] -3.9% | [4] -63.5% | [5] -4.95% | [6] -11.8%
